Measurements published in PubChem BioAssay (EPA / NIEHS).
Records with an inconclusive call do not appear. The source made the active and inactive calls. The calls were made as follows, unless noted: active = hit-call score of the fitted dose curve at least 0.9, where 1 is the maximum; inconclusive = response in the unintended direction; inactive = score below 0.9.

test system: not listed separately; experiment: Tanguay_ZF_120hpf_CIRC_legacy: (Legacy) Oregon State University Tanguay Lab 120 Hour Post-fertilization zebrafish Assay for Circulatory Malformation (AID 2283651); settings: not given
Summary of the method: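 Using wild-type Tropical 5D zebrafish, we exposed dechorionated embryos from 6 to 120 hpf in embryo medium with 0.64% DMSO. Circulatory defects were scored as present or absent; 5uM trimethyltin chloride served as positive control.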

Q: For `O=C(Oc1ccccc1)c1cccc(C(=O)Oc2ccccc2)c1`, which outcome is on record?
A: inactive

Q: Which outcome does the source give for `O=C(O)CN(CC(=O)O)CC(=O)O` here?
A: inactive

Q: For `O=C1CCCCC1`, which outcome is on record?
A: inactive

Q: Which outcome does the source give for `CC(C)OC(=O)C(C)(C)Oc1ccc(C(=O)c2ccc(Cl)cc2)cc1` here?
A: inactive

Q: With `CCCC[C@H]1CN(CC2CCOCC2)C(=O)OC12CCN(C1(C)CCN(C(=O)c3c(C)ncnc3C)CC1)CC2` as the compound, how does the outcome read?
A: inactive

Q: For `CSc1ccc(Oc2ccc(S(N)(=O)=O)cc2CN(C)C)cc1C`, which outcome is on record?
A: inactive

Q: For `CCCCCCCCCC[N+](C)(C)[O-]`, which outcome is on record?
A: inactive

Q: With `O=C(O)c1cccnc1` as the compound, how does the outcome read?
A: inactive

Q: For `Cc1ccc(-c2cc(C(F)(F)F)nn2-c2ccc(S(N)(=O)=O)cc2)cc1`, which outcome is on record?
A: inactive

Q: For `CC(COCC(C)OC(=O)c1ccccc1)OC(=O)c1ccccc1` (stereo unspecified), which outcome is on record?
A: inactive

Q: For `N[C@@H](Cc1c[nH]c2ccccc12)C(=O)O`, which outcome is on record?
A: inactive

Q: With `CC(=O)CC(c1ccccc1)c1c(O)c2ccccc2oc1=O` (stereo unspecified) as the compound, how does the outcome read?
A: inactive

Q: Which outcome does the source give for `CO[C@@H]1COCC[C@@H]1N[C@@H]1CC[C@@](C(=O)N2CCc3ncc(C(F)(F)F)cc3C2)(C(C)C)C1` here?
A: inactive

Q: For `CC(=O)O[C@]1(C(C)=O)CC[C@H]2[C@@H]3C=C(Cl)C4=CC(=O)[C@@H]5C[C@@H]5[C@]4(C)[C@H]3CC[C@@]21C`, which outcome is on record?
A: inactive

Q: With `Cc1occc(=O)c1O` as the compound, how does the outcome read?
A: inactive

Q: For `CN(C)CCCN1c2ccccc2Sc2ccc(Cl)cc21`, which outcome is on record?
A: inactive

Q: Which outcome does the source give for `NCCOCCOCCN` here?
A: inactive

Q: For `CCCCC(CC)COC(=O)CCCCCCCC(=O)OCC(CC)CCCC` (stereo unspecified), which outcome is on record?
A: inactive

Q: Which outcome does the source give for `OCC(CO)n1cnc(-c2ccc(F)cc2)c1-c1ccnc(Oc2ccccc2)n1` here?
A: inactive

Q: With `COC(=O)CCC(=O)OC` as the compound, how does the outcome read?
A: inactive

Q: With `CCC(C)N(C)C(=O)c1cc2ccccc2c(-c2ccccc2Cl)n1` (stereo unspecified) as the compound, how does the outcome read?
A: inactive

Q: Which outcome does the source give for `COc1ccc(OC(F)(F)F)cc1CN[C@H]1CCCN[C@H]1c1ccccc1` here?
A: inactive

Q: Which outcome does the source give for `OCC(O)CO` here?
A: inactive

Q: Which outcome does the source give for `Nc1nc(Cl)nc2c1ncn2[C@H]1C[C@H](O)[C@@H](CO)O1` here?
A: inactive

Q: Which outcome does the source give for `CC1=C(C)S(=O)(=O)CCS1(=O)=O` here?
A: inactive

Q: For `O=C1NC(=O)C(c2ccccc2)(c2ccccc2)N1`, which outcome is on record?
A: inactive

Q: For `CCCCC(CC)CO` (stereo unspecified), which outcome is on record?
A: inactive

Q: For `C#CC(O)C(CC)CCCC` (stereo unspecified), which outcome is on record?
A: inactive

Q: For `CCCCc1nc2cccnc2n1Cc1ccc(-c2ccccc2-c2nnn[nH]2)cc1`, which outcome is on record?
A: inactive

read-out: kallikrein-3 (KLK3), KLK3 (gene 354); experiment: LTEA_HepaRG_KLK3: Life Technologies and Expression Analysis (LTEA) Assay for kallikrein-3 (KLK3) using HepaRG (AID 2283652; active = hit-call score of the fitted dose curve at least 0.9, where 1 is the maximum; inactive = score below 0.9); settings: mRNA level, 48 h; actives raise or lower the signal
Summary of the method: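 Differentiated human HepaRG cells in serum-free induction medium exposed 48 h in duplicate, eight-point half-log series from 100 uM in 0.5% DMSO. KLK3 mRNA by qRT-PCR, normalised to ACTB, GAPDH, POLR2A; bidirectional fit versus DMSO.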

Q: Which outcome does the source give for `CN(C)CCCN1c2ccccc2Sc2ccc(Cl)cc21` here?
A: inactive

Q: For `CCC(C)N(C)C(=O)c1cc2ccccc2c(-c2ccccc2Cl)n1` (stereo unspecified), which outcome is on record?
A: inactive

Q: Which outcome does the source give for `CCCCC(CC)CO` (stereo unspecified) here?
A: inactive

read-out: solute carrier (SLC22A6), SLC22A6 (gene 9356); experiment: LTEA_HepaRG_SLC22A6: Life Technologies and Expression Analysis (LTEA) Assay for solute carrier (SLC22A6) using HepaRG (AID 2283653; active = hit-call score of the fitted dose curve at least 0.9, where 1 is the maximum; inactive = score below 0.9); settings: mRNA level, 48 h; actives raise or lower the signal
Summary of the method: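 Differentiated HepaRG cells exposed 48 h in serum-free induction medium to 8 half-log concentrations, top 100 uM, in 0.5% DMSO; SLC22A6 mRNA by Fluidigm qRT-PCR normalized to ACTB, GAPDH, POLR2A, fitted bidirectionally versus DMSO.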

Q: With `CCCCCCCCCC[N+](C)(C)[O-]` as the compound, how does the outcome read?
A: inactive

Q: With `Cc1occc(=O)c1O` as the compound, how does the outcome read?
A: inactive

Q: With `CN(C)CCCN1c2ccccc2Sc2ccc(Cl)cc21` as the compound, how does the outcome read?
A: inactive

Q: Which outcome does the source give for `CCC(C)N(C)C(=O)c1cc2ccccc2c(-c2ccccc2Cl)n1` (stereo unspecified) here?
A: inactive

Q: Which outcome does the source give for `CCCCC(CC)CO` (stereo unspecified) here?
A: inactive

test system: not listed separately; experiment: Tanguay_ZF_120hpf_SWIM_legacy: (Legacy) Oregon State University Tanguay Lab 120 Hour Post-fertilization zebrafish Assay for Swim Bladder Malformation (AID 2283654); settings: not given;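 also: swim bladder malformation in each larva scored yes or no under brightfield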
Summary of the method: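 Dechorionated Tropical 5D wild-type embryos, placed singly from 6 hpf, were statically exposed at 28C to 120 hpf with 0.64% DMSO final; swim bladder malformation was scored present/absent by brightfield microscopy, gain of signal relative to DMSO controls.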

Q: With `O=C(Oc1ccccc1)c1cccc(C(=O)Oc2ccccc2)c1` as the compound, how does the outcome read?
A: inactive

Q: For `O=C(O)CN(CC(=O)O)CC(=O)O`, which outcome is on record?
A: inactive

Q: For `O=C1CCCCC1`, which outcome is on record?
A: inactive

Q: For `CC(C)OC(=O)C(C)(C)Oc1ccc(C(=O)c2ccc(Cl)cc2)cc1`, which outcome is on record?
A: inactive

Q: Which outcome does the source give for `CCCC[C@H]1CN(CC2CCOCC2)C(=O)OC12CCN(C1(C)CCN(C(=O)c3c(C)ncnc3C)CC1)CC2` here?
A: inactive

Q: Which outcome does the source give for `CSc1ccc(Oc2ccc(S(N)(=O)=O)cc2CN(C)C)cc1C` here?
A: inactive

Q: With `CCCCCCCCCC[N+](C)(C)[O-]` as the compound, how does the outcome read?
A: inactive

Q: For `O=C(O)c1cccnc1`, which outcome is on record?
A: inactive

Q: Which outcome does the source give for `Cc1ccc(-c2cc(C(F)(F)F)nn2-c2ccc(S(N)(=O)=O)cc2)cc1` here?
A: inactive

Q: With `CC(COCC(C)OC(=O)c1ccccc1)OC(=O)c1ccccc1` (stereo unspecified) as the compound, how does the outcome read?
A: inactive

Q: For `N[C@@H](Cc1c[nH]c2ccccc12)C(=O)O`, which outcome is on record?
A: inactive

Q: For `CC(=O)CC(c1ccccc1)c1c(O)c2ccccc2oc1=O` (stereo unspecified), which outcome is on record?
A: inactive

Q: For `CO[C@@H]1COCC[C@@H]1N[C@@H]1CC[C@@](C(=O)N2CCc3ncc(C(F)(F)F)cc3C2)(C(C)C)C1`, which outcome is on record?
A: inactive

Q: For `CC(=O)O[C@]1(C(C)=O)CC[C@H]2[C@@H]3C=C(Cl)C4=CC(=O)[C@@H]5C[C@@H]5[C@]4(C)[C@H]3CC[C@@]21C`, which outcome is on record?
A: inactive

Q: For `Cc1occc(=O)c1O`, which outcome is on record?
A: inactive

Q: Which outcome does the source give for `CN(C)CCCN1c2ccccc2Sc2ccc(Cl)cc21` here?
A: inactive

Q: With `NCCOCCOCCN` as the compound, how does the outcome read?
A: inactive

Q: Which outcome does the source give for `CCCCC(CC)COC(=O)CCCCCCCC(=O)OCC(CC)CCCC` (stereo unspecified) here?
A: inactive

Q: Which outcome does the source give for `OCC(CO)n1cnc(-c2ccc(F)cc2)c1-c1ccnc(Oc2ccccc2)n1` here?
A: inactive

Q: Which outcome does the source give for `COC(=O)CCC(=O)OC` here?
A: inactive

Q: With `CCC(C)N(C)C(=O)c1cc2ccccc2c(-c2ccccc2Cl)n1` (stereo unspecified) as the compound, how does the AC50 read?
A: 18.5 µM (active)

Q: For `COc1ccc(OC(F)(F)F)cc1CN[C@H]1CCCN[C@H]1c1ccccc1`, which outcome is on record?
A: inactive

Q: With `OCC(O)CO` as the compound, how does the outcome read?
A: inactive

Q: For `Nc1nc(Cl)nc2c1ncn2[C@H]1C[C@H](O)[C@@H](CO)O1`, which outcome is on record?
A: inactive

Q: For `CC1=C(C)S(=O)(=O)CCS1(=O)=O`, which outcome is on record?
A: inactive

Q: Which outcome does the source give for `O=C1NC(=O)C(c2ccccc2)(c2ccccc2)N1` here?
A: inactive

Q: For `CCCCC(CC)CO` (stereo unspecified), which outcome is on record?
A: inactive

Q: Which outcome does the source give for `C#CC(O)C(CC)CCCC` (stereo unspecified) here?
A: inactive

Q: With `CCCCc1nc2cccnc2n1Cc1ccc(-c2ccccc2-c2nnn[nH]2)cc1` as the compound, how does the outcome read?
A: inactive
